Screening results: PubChem, National Center for Advancing Translational Sciences (NCATS)
An excerpt weighted towards active compounds, which were near 19% of everything screened.
IL-1B inflam inh = inflammasome signaling inhibition, IL-1 beta readout. AID 743279. activity change, % at 57.5 µM. THP-1 LPS/ATP IL-1B secretion, AlphaLISA, 16 h; stronger effect = lower value. hit rate 4.7% among 360,000; in the data active = activity change below about -50%; inconclusive = mostly about -30% to -49%
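THP-1 cells pretreated 1 hr with compounds (up to 57.5 uM final), then stimulated with LPS (250 ng/mL final) plus ATP (1.25 mM final); secreted IL-1B measured by AlphaLISA after 16 hr, decreased signal indicating inhibition.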
DT40 TDP1 CPT = DT40-hTDP1 cell growth loss with CPT | chicken DT40 Tdp1-/-;hTDP1 cells + 20 nM CPT, ATP luminescence, 48 h | Potency, µM (series often up to 46.2 µM), for inactives: at the top dose activity change, negative = growth inhibition, most hits filed as inhibitors | hit rate 12% among 420,000; also: potency is read from the fitted curve at half-maximal effect; nearly all actives have a fitted effect of over 55% in size
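Chicken DT40 Tdp1-/- cells complemented with human TDP1, 400 cells/well, exposed to compounds plus 20 nM camptothecin for at least 48 h at 37 C; viability read as ATP content by CellTiter-Glo luminescence.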
ELG1 repair inh = ELG1-dependent DNA repair inhibition; HEK293T ELG1-luciferase reporter, luminescence, 16 h; DNA damage induced by 5-fluorouridine; Potency, µM (series often up to 46.1 µM), for the others: at the highest dose activity change, negative = inhibition, actives largely listed as inhibitors; hit rate 2.3% among 330,000; also: potency is read from the fitted curve at half-maximal effect; nearly all actives have a fitted effect of over 55% in size
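DMSO vehicle served as the neutral condition. Each well held 2,000 cells given 5-fluorouridine plus compound; after 16 hr at 37 °C/5% CO2, ONE-Glo was added and luciferase measured 30 min later.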
DT40 TDP1 no CPT = qHTS for Inhibitors of human tyrosyl-DNA phosphodiesterase 1 (TDP1): qHTS in cells in absence of CPT; DT40 Tdp1-/- hTDP1 cells, no CPT, ATP luminescence, 48 h; Potency, µM (highest dose often 46.2 µM), without a hit: top-dose activity change, negative = growth inhibition, most hits filed as inhibitors; hit rate 15% among 420,000; AID 686978, 2013; also: potency is read from the fitted curve at half-maximal effect; nearly all actives have a fitted effect of over 55% in size
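Seeded 400 DT40-hTDP1 cells/well (vehicle DMSO, no 20 nM CPT); pinned compounds; ≥48 hr at 37 °C; CellTiter-Glo luminescence as viability measure.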
Giardia killer = Giardia lamblia killing | activity change, % at 7.66 µM, hits read low | Giardia lamblia trophozoite viability | hit rate 0.15% among 340,000; in the data active = activity change below about -80%; inconclusive = between about -30% and that limit;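 also: parasites exposed to compound for two days anaerobically before the ATP read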
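ATP-content bioluminescence gauges trophozoite survival. Cells (100/well) receive compound and incubate anaerobically for 48 hrs at 37 deg C; detection reagent follows for 15-30 min at room temperature.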
TDP1 block = inhibitors of human tyrosyl-DNA phosphodiesterase TDP1. Potency, µM (highest dose often 130 µM), for the others: at the highest dose activity change, negative = inhibition, hits mostly inhibitors. recombinant TDP1, AlphaScreen DNA substrate cleavage. hit rate 0.28% among 350,000. Q9NUW8; also: potency is read from the fitted curve at half-maximal effect; nearly all actives have a fitted effect of over 40% in size
Target sequence (Q9NUW8 whole entry, looked up): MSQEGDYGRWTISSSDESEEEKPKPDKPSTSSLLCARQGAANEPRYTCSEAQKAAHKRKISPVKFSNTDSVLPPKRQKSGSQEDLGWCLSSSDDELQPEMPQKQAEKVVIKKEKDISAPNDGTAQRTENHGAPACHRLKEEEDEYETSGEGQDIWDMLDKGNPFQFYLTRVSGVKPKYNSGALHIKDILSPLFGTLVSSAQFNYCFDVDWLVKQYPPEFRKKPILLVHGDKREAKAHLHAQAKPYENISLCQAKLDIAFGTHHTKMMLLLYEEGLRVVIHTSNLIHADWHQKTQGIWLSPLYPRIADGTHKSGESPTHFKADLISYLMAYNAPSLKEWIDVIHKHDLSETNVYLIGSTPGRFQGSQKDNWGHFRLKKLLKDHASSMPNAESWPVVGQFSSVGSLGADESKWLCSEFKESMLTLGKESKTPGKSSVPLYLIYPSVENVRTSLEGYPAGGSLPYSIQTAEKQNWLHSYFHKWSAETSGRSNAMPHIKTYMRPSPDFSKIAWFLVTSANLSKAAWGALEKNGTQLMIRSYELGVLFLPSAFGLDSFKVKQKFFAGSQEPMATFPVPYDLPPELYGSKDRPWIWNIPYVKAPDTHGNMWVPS
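Signal: AlphaScreen proximity between streptavidin donor and anti-FITC acceptor beads on intact substrate. Reaction: Tdp1 1 nM, substrate 15 nM final, 5 min RT after 15 min compound preincubation.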
* marks the source's active call; other numbers are inactive results; ? = inconclusive; nt = no result given; [ ] = dose if it differs, or a comment. Unless noted, calls follow the shape of the dose curve; as a rule, active = well fitted curve in the direction sought with a large enough effect; inconclusive = small, poorly fitted or top-dose-only effect, or another doubt; inactive = no such curve, though single readings can be large; an effect the other way counts as inactive or inconclusive. % is scaled to controls: 0 for no effect and ±100 for the full control effect.

SMILES	IL-1B inflam inh	DT40 TDP1 CPT	ELG1 repair inh	DT40 TDP1 no CPT	Giardia killer	TDP1 block
O=C(c1ccc(CS(=O)(=O)c2c(Cl)cccc2Cl)o1)N1CCN(c2ccccc2)CC1	nt	?	nt	14.6µM*	nt	6.9%
COc1ccccc1-c1nc(C#N)c(N2CCN(C(=O)c3ccco3)CC2)o1	9.4	5.7%	-3.9%	3.8%	2.1	0.5%
NS(=O)(=O)c1ccc(N=Nc2ccc(=O)[nH]c2O)cc1	26.4	28.8%	28.3%	-3.2%	-2.0	44.7µM*
O=C(C1COc2ccccc2O1)N1CCN(c2nc3c(F)cccc3s2)CC1 (stereo not given)	nt	?	nt	23.1µM*	nt	0.0%
O=C(NCCc1ccccc1)C(=O)NCC(c1ccc2c(c1)OCO2)N1CCOCC1 (stereo not given)	nt	?	nt	?	nt	-2.2%
COc1ccccc1-c1c(C)nn2c(N3CCOCC3)cc(C)nc12	30.1	-1.0%	0.0%	18.9%	1.4	nt
CNC(=S)N(Cc1ccc(OC)cc1)C1CC(=O)N(c2ccc(OC)cc2)C1=O (stereo not given)	-2.4	?	-17.8%	?	-8.6	-7.8%
COc1ccc(Nc2nc(-c3cccc([N+](=O)[O-])c3)nc3ccccc23)cc1	-17.0	?	8.2µM*	14.6µM*	-9.7	2.7%
COc1ccccc1N1CCN(C(=O)CSc2nc3ccccc3nc2Cc2ccc(C)cc2)CC1	nt	16.4µM*	nt	?	nt	0.0%
CCOc1c(Cl)cc(CNC(C)(C)CC(C)(C)C)cc1OC	-11.6	?	-13.2%	20.6µM*	-2.7	8.8%
CCN(CC)CCNCc1cc(Br)ccc1OCC(=O)NCc1ccccc1	-12.3	-1.7%	10.4%	1.4%	13.4	2.7%
CC(C)c1ccc(NC(=O)C2CCN(S(C)(=O)=O)CC2)cc1	-5.5	?	-0.3%	?	-14.1	5.9%
CCCCC(=O)N(C)c1c(CC)nc2c(OCCOc3ccccc3)cccn12	-26.9	18.4µM*	nt	25.9µM*	nt	nt
O=S(=O)(Oc1ccc(Cl)cc1)c1cccc2cccnc12	-14.6	5.6%	16.6%	?	-1.8	2.7%
CCOC(=O)N1CCN(C(=O)C2CCCN(S(=O)(=O)c3ccc(OCC)cc3)C2)CC1 (stereo not given)	12.2	?	?	16.4µM*	-10.9	3.6%[56.1 µM]
COc1ccc(OC)c(/C=C/C(=O)OCC(=O)N2CCCC2)c1	-8.7	-0.6%	0.6%	-4.3%	?	-0.2%
O=c1[nH]nc(SCCS(=O)(=O)c2ccc(F)cc2)n1-c1ccccc1	-87.5*	29.1µM*	0.5%	?	-1.5	2.6%
Cc1cc(NS(=O)(=O)c2ccc(NC(=O)c3ccccc3F)cc2)no1	-18.0	-19.2%	0.0%	15.6%	15.1	1.2%
O=C(NCCN1CCOCC1)c1cc([N+](=O)[O-])cc([N+](=O)[O-])c1	21.7	6.0%	-19.8%	5.5%	-2.6	nt
Cc1ccc(OCC(=O)NNC(=O)CCc2ccccc2)c(Br)c1	-16.1	-2.9%	15.3%	?	4.8	11.4%
Cc1ccccc1OCC(=O)NC1CCCCCCC1	-2.7	-14.7%	?	?	-11.6	2.6%[0.0935 µM]
O=C(COC(=O)C1(c2ccc(F)cc2)CCCC1)NCc1ccc2c(c1)OCO2	-3.9	?	?	?	-8.8	0.0%
O=c1[nH]nc(CNc2ccc(C(F)(F)F)cc2)c2ccccc12	27.5	11.6µM*	14.3%	14.6µM*	-16.8	-3.6%
